From PubChem BioAssay AID588497 (NMMLSC, 2011) come the findings set out here.

SMILES strings stand for the structures. The campaign covered roughly 360,000 compounds. About 780 (0.22%) were called active. Inconclusive results (about 4%) are left out. Rule as the data show it: active = inhibition above about 35% (passing the limit was not always enough); inconclusive = no clear call, values can overlap the other calls. Shown is part of a subset that was picked to be rich in actives.

This experiment has as its system Botulinum neurotoxin type F light chain protease (Clostridium botulinum). Kind of experiment: BoNT/F light chain protease inhibitors, primary screen, biochemical, flow cytometry, MLPCN library (AID 588497). Also: plate controls were buffer without enzyme for full effect and enzyme alone for no effect. The note with it: Multiplex microsphere protease cleavage assay, at 10 µM, stronger effect = higher value. For orientation: In flow cytometry, cells or beads pass a laser one at a time.
For `CN(C)c1ccc(/C=C2\NC(=S)N(Cc3ccccc3)C2=O)cc1`, the inhibition was 35.7% (active).

Take `CN(Cc1ccccc1F)c1cc2c(c3c1ccn3C)C1CCC2O1` (configuration not stated): the inhibition is 3.2% (inactive).

In the case of `Cc1cc(C)c(S(=O)(=O)NN=C2c3ccccc3[C@H]3Cc4csc[n+]4[C@@H]23)c(C)c1`, the inhibition was -7.5% (inactive).

Regarding `O=C(NCCc1ccc(Cl)cc1)C1CCCN1C(=O)NCc1ccccc1` (configuration not stated), the inhibition is -20.3% (inactive).

`CC(=O)c1cccc(NC(=O)N2CCCC2C(=O)NCCc2ccccc2)c1` (configuration not stated): the inhibition is 35.3% (active).

Take `CC(=O)N1Cc2cc(C(=O)NCc3cccc(F)c3)nc(-c3cccc(C4=CCCCC4)c3)c2[C@H]1CCO`: the inhibition is -0.7% (inactive).

Regarding `CCN1CCN(C2CCCCC2NS(=O)(=O)c2ccc(Cl)cc2)CC1` (configuration not stated), the inhibition is -2% (inactive).

With `COc1ccccc1CNC(=O)c1cc(-c2cc(Cl)ccc2C)n[nH]1`, the inhibition is -6.5% (inactive).

Take `O=C1C(Sc2cccc(F)c2)=C[C@@]2(O)CC[C@@H](O)[C@]1(Sc1cccc(F)c1)[C@H]2O`: the inhibition was -5.7% (inactive).

Consider `CCc1nc2c(OCCC3CCCCC3)cccn2c1N(C)C(=O)c1ccco1`, for which the inhibition was 1.8% (inactive).

Consider `COC(=O)c1sccc1NC(=O)CCC1CCCC1`, for which the inhibition was 1.8% (inactive).

Consider `Cc1cccnc1C(NC(=O)C1CCN(Cc2ccc(Cl)c(Cl)c2)CC1)c1ccc(Cl)cc1` (configuration not stated), for which the inhibition was -0.6% (inactive).

With `CSCCC(c1nnnn1Cc1ccccc1)N1CCN(C/C=C/c2ccccc2)CC1` (configuration not stated), the inhibition was -9.9% (inactive).

In the case of `Cc1cccc(OCC(=O)Nc2ccc(NC(=O)c3ccco3)c(C)c2)c1`, the inhibition was 17.3% (inactive).

With `O=C(Nc1nnc(CCc2ccccc2)s1)C1CCCO1` (configuration not stated), the inhibition was 37% (active).

With `Fc1cccc(Cc2c(-c3cccc(Cl)c3)nc3ccc(Br)cn23)c1`, the inhibition is 12.2% (inactive).

`CCC(C)(C(=O)NC1CCCCC1)N(C)C(=O)c1ccc2c(c1)OCO2` (configuration not stated): the inhibition was 4% (inactive).

On to `CC=CCn1c(SCCCc2ccccc2)nc2c1c(=O)[nH]c(=O)n2C`, for which the inhibition is -3.4% (inactive).

As to `OC(c1ccc(Cl)cc1)c1ncc(-c2ccc(Cl)cc2)[nH]1` (configuration not stated), the inhibition was -8.9% (inactive).

Take `CC(C)C[C@H]1CNC(=O)C(=O)N1C[C@H]1CCCN1C[C@H](Cc1ccc(O)cc1)N1C[C@H](CC(C)C)N(CC2CCCCCC2)C(=O)C1=O`: the inhibition is -9.5% (inactive).

In the case of `CCCCCc1c(C)nc(N2CCN(Cc3ccc4c(c3)OCO4)CC2)[nH]c1=O`, the inhibition was 39.2% (active).

As for `CCCCc1c(-c2ccc(Br)cc2)ncn1CCc1ccccc1OC`, the inhibition is -3.2% (inactive).

As to `O=S(=O)(NC1CCCCC1N1CCC(O)CC1)c1ccc(Cl)cc1` (configuration not stated), the inhibition is 110% (active).

As for `Oc1cccc2cc(-c3ccncc3)cnc12`, the inhibition is -5.1% (inactive).

As for `Cc1nn(C)c(C)c1Sc1ccccc1N`, the inhibition is -4.3% (inactive).

On to `COc1nc(NC2CCCCC2)nc(N2CCCCCC2)n1`, for which the inhibition was 8.2% (inactive).

Take `COc1cc(F)ccc1-c1cc(C(=O)NCC2CCCCC2)[nH]n1`: the inhibition was -7.3% (inactive).

`Cc1cc2nc(-c3ccc(Cl)cc3)c(Cc3cccc(F)c3)n2c(C)c1Br`: the inhibition is -1.2% (inactive).

`CC(=O)Nc1cccc(-c2cc(NC=O)c3ncc(-c4ccc(F)c(Cl)c4)n3c2)c1`: the inhibition was -9.5% (inactive).

With `CC(=NNC(=S)N1CCCCCC1)c1ccccn1`, the inhibition is 55% (active).

For `CC(=O)Nc1cc(-c2ccccc2N(C)C)cn2c(-c3ccc(F)c(Cl)c3)cnc12`, the inhibition is -0.7% (inactive).

`Cc1cc(=O)n(C)c(=O)n1CCCNc1ccccc1`: the inhibition was 6.9% (inactive).

`CCCc1nc2c3ccccc3ccn2c1Cc1ccccc1C(F)(F)F`: the inhibition is 1% (inactive).

`O=C(COC(=O)c1ccccc1)Nc1ccc(Cl)cc1C(=O)c1ccccc1`: the inhibition was -15.4% (inactive).

For the molecule `CN(C)C1CN(Cc2cn(Cc3ccccc3)nn2)S(=O)(=O)C1` (configuration not stated), the inhibition was -1.7% (inactive).

For the molecule `C=CCN(CC=C)S(=O)(=O)c1ccc(C(=O)Nc2nc3c(s2)CCc2ccccc2-3)cc1`, the inhibition is -8.2% (inactive).

On to `Cc1c(NC(=O)c2coc(=O)c(Br)c2)c(=O)n(-c2ccccc2)n1C`, for which the inhibition was 0.1% (inactive).

On to `CCc1nc2c(OCc3ccc(Cl)cc3Cl)cccn2c1N(C)C(=O)C(C)C`, for which the inhibition is -7.2% (inactive).

In the case of `COc1ccccc1CNC(=O)[C@@H]1CCCN1C(=O)[C@@H]1Cc2ccccc2CN1C(=O)OC(C)(C)C`, the inhibition was -3.1% (inactive).

On to `Cc1cccc(-c2cnc(C(O)c3ccc4ccccc4c3)[nH]2)c1` (configuration not stated), for which the inhibition was -3.1% (inactive).

With `CC(C)Oc1ccc(C(=O)Nc2cc(=O)n(C)c(=O)n2C)cc1`, the inhibition is -0.5% (inactive).

`CN(C)C(=O)c1cccc(-c2cnc3sc(NCc4ccc5c(c4)OCO5)nn23)c1`: the inhibition was -7.5% (inactive).

For the molecule `COc1cc(/C=C/C(=O)N2c3ccccc3Sc3ccc(C(F)(F)F)cc32)cc(OC)c1OC`, the inhibition was -24.7% (inactive).

Regarding `Cc1ccc(Cc2c(-c3ccc(Cl)cc3)nc3c4ccccc4ccn23)cc1`, the inhibition was -5.5% (inactive).

For `Cc1ccc2[nH]c(=O)c(CN(CCCN(C)C)C(=O)Nc3cccc(Cl)c3)cc2c1`, the inhibition is 1% (inactive).

As to `O=C1NC[C@H](Cc2ccc(O)cc2)N(C[C@H]2CCCN2C[C@H](Cc2ccccc2)N2C[C@H](Cc3ccccc3)N(CCc3ccccc3)C(=O)C2=O)C1=O`, the inhibition is -3.4% (inactive).

On to `CCCN1C2CCCC1CC(NC(=O)c1cccc(OC)c1)C2` (configuration not stated), for which the inhibition is 34.7% (active).

For the molecule `CCCCCCCCN1C(=O)[C@H](CC(=O)NCc2cccc3ccccc23)C[C@@]2(C(=O)OC)CCCCC=C12`, the inhibition was -5.2% (inactive).

In the case of `Cc1cccc(C)c1NC(=S)N1CCCCCC1`, the inhibition was 4.7% (inactive).

As for `Cc1ccc(CC2(C)C(=O)Nc3ccc(OC(F)(F)F)cc32)cc1` (configuration not stated), the inhibition is -5% (inactive).

With `CC(C)Cc1nnc(NC(=O)CCC(=O)Nc2ccc3cn[nH]c3c2)s1`, the inhibition is 43.7% (active).

On to `Cc1ccc(C(=O)COc2cccc(NC(=O)c3ccco3)c2)cc1`, for which the inhibition was 44.6% (active).

For `CCOc1ccc2[nH]c(=S)sc2c1`, the inhibition is 4.7% (inactive).

For `CC1CCc2c(sc3nc4n(c(=O)c23)CCS4)C1` (configuration not stated), the inhibition is 43.2% (active).

Take `NC(c1csc(NC(=O)Nc2ccccc2Oc2ccccc2)n1)c1ccccc1Cl` (configuration not stated): the inhibition was -12.1% (inactive).

Consider `CN(Cc1cn(Cc2ccc(C(F)(F)F)cc2)nn1)C1CN(Cc2cn(Cc3ccc(C(F)(F)F)cc3)nn2)S(=O)(=O)C1` (configuration not stated), for which the inhibition was -10.7% (inactive).

Turning to `CC(C)Oc1cc(F)ccc1-c1cc(C(=O)Nc2cccc(Cl)c2)[nH]n1`, the inhibition was -7.1% (inactive).

Take `OC(c1ccccc1)(c1ccccc1)C1CCN(CCCOc2ccccc2)CC1`: the inhibition was 0.4% (inactive).

`Cc1ccc(NC(=O)c2ccco2)cc1`: the inhibition was -6% (inactive).

Turning to `Nc1ccccc1Sc1cc(Cl)nnc1Cl`, the inhibition was 82.9% (active).

`OC(c1ccccc1)c1nc(/C=C/c2ccc(C(F)(F)F)cc2)cs1` (configuration not stated): the inhibition was -10.4% (inactive).

Turning to `Cc1nc2c(OCC(=O)C(C)(C)C)cccn2c1N(C)Cc1cccs1`, the inhibition was 4.6% (inactive).

On to `CN(C(=O)C1CCOC1)c1nnc(-c2cccnc2)s1` (configuration not stated), for which the inhibition was 6.9% (inactive).

Turning to `C=C1C(=O)[C@]23C[C@H]1CCC2[C@@]1(C)C(C[C@@H]3O)[C@](C)(C(=O)O)CC[C@@H]1O` (some centres not stated), the inhibition was 6.7% (inactive).

Consider `CCCCC(=O)N(C)c1c(CC)nc2c(OCc3ccc(Cl)cc3Cl)cccn12`, for which the inhibition was -1.2% (inactive).

For the molecule `CC1(C)CC(=O)C=C(N2CCCC2)C1`, the inhibition is 43.8% (active).

As to `Cc1cc(O)c(C(=O)/C=C/c2c(F)c(F)c(F)c(F)c2F)c(=O)o1`, the inhibition was 39.9% (active).

As for `Cc1c(NC(=O)c2cccnc2)c(=O)n(-c2ccccc2)n1C`, the inhibition was 58.9% (active).

As for `COc1ccc(CC(N)c2csc(NC(=O)Nc3ccc(C(C)C)cc3)n2)cc1` (configuration not stated), the inhibition was -11.1% (inactive).

For the molecule `CC12CCC(=O)C=C1CCC1C2C(O)CC2(C)C1CCC2(O)C(O)CO` (configuration not stated), the inhibition is -2.7% (inactive).

As to `CC(=O)Nc1ccc(CNc2nc(NCCN(C)C)nc3cc(-c4ccccc4)sc23)cc1`, the inhibition is -18.9% (inactive).

Regarding `COC(=O)C[n+]1cccc2ccccc21`, the inhibition was 10% (inactive).

As for `NC(Cc1ccc(F)cc1)c1csc(Nc2nncc3ccccc23)n1` (configuration not stated), the inhibition was -21.6% (inactive).

Regarding `COc1ccc(C(c2nnnn2C2CCCC2)N2CCN(C/C=C/c3ccccc3)CC2)cc1` (configuration not stated), the inhibition was -6.6% (inactive).

With `Cc1ccc2nc(-c3ccccc3)c(CC3CCCCC3)n2c1`, the inhibition was -7.4% (inactive).

Take `Clc1nc(NC2CCCC2)nc(N2CCOCC2)n1`: the inhibition is 53.9% (active).

In the case of `CC1(Cc2ccccc2C#N)C(=O)Nc2ccc(-c3ccc4[nH]ccc4c3)cc21` (configuration not stated), the inhibition was -3.4% (inactive).

For `CCC/C(C)=N\Nc1nc2c(c(=O)n(C)c(=O)n2C)n1C`, the inhibition was 46.4% (active).

On to `O=C(Nc1nnc(C2CC2)s1)c1ccccn1`, for which the inhibition is -19.8% (inactive).

As to `CN(C)c1ccc(C=C2C(=O)OC3(CCCC3)OC2=O)cc1`, the inhibition is 6.6% (inactive).

Turning to `COc1ccc(-c2cc3nc(NCCOc4ccccc4)ccn3n2)cc1`, the inhibition is -7% (inactive).

For the molecule `CCOC(=O)c1ccc(-c2ccc3ncnc(N(C)Cc4sccc4C)c3c2)o1`, the inhibition was 6.1% (inactive).

In the case of `O=C(Cc1ccccc1[N+](=O)[O-])N1CCN(Cc2ccc3c(c2)OCO3)CC1`, the inhibition was -12.3% (inactive).

Consider `CC(=O)Nc1cc(-c2ccccc2F)cn2c(-c3cccc(C(F)(F)F)c3)cnc12`, for which the inhibition is 1.3% (inactive).

`NC(Cc1ccccc1)c1csc(Nc2cc(Oc3ccccc3)ncn2)n1` (configuration not stated): the inhibition is -21.7% (inactive).

For the molecule `C/C(=N\NC(=O)c1ccccc1F)c1ccccn1`, the inhibition was -0.7% (inactive).

Regarding `Cc1nc2c(OCc3ccc(Cl)cc3Cl)cccn2c1N(C)CC1CC1`, the inhibition is -6% (inactive).

In the case of `CCc1nc2ccccc2n(CCOCCOCCn2c(=O)c(CC)nc3ccccc32)c1=O`, the inhibition is -0.5% (inactive).

Turning to `CC1(C(=O)NCc2cccc3ccccc23)CCN1Cc1ccc(-c2ccccc2)o1` (configuration not stated), the inhibition is -9.6% (inactive).

In the case of `CC(C)N(CC#CCC1(O)c2ccccc2-c2ccccc21)C(C)C`, the inhibition is 37.1% (active).

Turning to `CCCCCc1c(-c2cccc(Br)c2)ncn1CCc1ccccc1OC`, the inhibition is -6.3% (inactive).

Take `CC1Cc2ccccc2N1C1=CC(=O)CC(C)(C)C1` (configuration not stated): the inhibition was -1.7% (inactive).

In general, inhibition refers to the drop in the measured response relative to a control, in per cent.
